Results reported in PubChem BioAssay (NCI).
This is part of a sample that, as a whole, favours compounds with a hit. Of some 79,000 tested, about 15% had one in any assay. Activity calls are given as the source filed them. Cut-off read from the data, not from the text of the source: active = growth inhibition above about 70%; inactive = the rest.

Columns and labels:
[1] = NCI Yeast Anticancer Drug Screen. Data for the rad50 strain (AID 155);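 note: 0% = growth of vehicle-only cultures of the same strain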; conditions: S. cerevisiae rad50 strain growth inhibition; at 50.0 µM; hits give high values
How it was run: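 DNA repair mutant yeast, compound exposure, growth read-out; inhibition is taken relative to vehicle.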

[2] = NCI Yeast Anticancer Drug Screen. Data for the mec2-1 strain (AID 157); conditions: S. cerevisiae mec2-1 strain, at 50.0 µM, hits give high values
How it was run: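 Test agents were screened against the mec2-1 yeast strain, with defined DNA repair or cell cycle alteration. Growth was scored as inhibition against vehicle-only controls.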

[3] = NCI Yeast Anticancer Drug Screen. Data for the sgs1 mgt1 strain (AID 161);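 note: 0% = growth of cultures given vehicle only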; conditions: S. cerevisiae sgs1 mgt1 strain, at 50.0 µM, hits give high values
How it was run: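 Mutant yeast exposed to compound; growth scored against vehicle-only wells.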

[4] = NCI Yeast Anticancer Drug Screen. Data for the cln2 rad14 strain (AID 165);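 note: 0% = growth equal to vehicle treated cultures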; conditions: S. cerevisiae cln2 rad14 strain, at 50.0 µM, hits give high values
How it was run: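 Growth of compound-exposed yeast (cln2 rad14 genotype) measured and expressed as inhibition relative to vehicle.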

[5] = NCI Yeast Anticancer Drug Screen. Data for the bub3 strain (AID 167); conditions: S. cerevisiae bub3 mutant strain, at 50.0 µM, hits give high values
How it was run: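 In this screen, a yeast mutant lacking normal mitotic checkpoint function is challenged with compound. Relative growth versus vehicle gives the inhibition value.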

[6] = NCI Yeast Anticancer Drug Screen. Data for the mlh1 rad18 strain (AID 175); conditions: S. cerevisiae mlh1 rad18 strain growth inhibition; at 50.0 µM; hits give high values
How it was run: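 In this whole-cell yeast screen, a strain with altered DNA damage repair is challenged with compound, and its growth is measured against matched vehicle-treated controls.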

Measured: growth inhibition

C1COCCN2CCOCCOCCN(CCO1)CCOCC2
inactive: [1] 3.6% | [2] 11.2% | [3] -0.25% | [4] 12.7% | [5] 23.6% | [6] 23.7%

Cn1ccnc1CCc1c(Cl)cccc1Cl
inactive: [1] -19.9% | [2] -21.4% | [3] -47.1% | [4] 9.4% | [5] -16.2% | [6] -22.9%

CC(C)CC(NC(=O)C(O)C(N)Cc1ccccc1)C(=O)O (stereo unspecified)
inactive: [1] 56.5% | [2] 26.6% | [3] 60.4% | [4] 47.8% | [5] 36% | [6] -21.7%

O=C1C2CCC(C2)C1CN1CCOCC1 (stereo unspecified)
inactive: [1] -10.7% | [2] 3.25% | [3] -1.25% | [4] 0.5% | [5] -7.35% | [6] -7.35%

CN(Cc1cnc2nc(N)nc(N)c2n1)c1ccc(C(=O)NC(CCC(=O)OC(C)(C)C)C(=O)O)cc1 (stereo unspecified)
inactive: [1] 13.7% | [2] 32.4% | [3] 4.5% | [4] -20.1% | [5] -2.55% | [6] -1.2%

COC(=O)C(Cc1nc2ccccc2[nH]c1=O)C(=O)C(=O)Nc1ccc(OC)cc1[N+](=O)[O-] (stereo unspecified)
inactive: [1] -14.4% | [2] -9.5% | [3] 14.3% | [4] -77.2% | [5] -1.4% | [6] 5.5%

NCCCNCCCCNC(=O)C(O)NC(=O)CCCCCCN=C(N)N (stereo unspecified)
inactive: [1] -2.7% | [2] -11.2% | [3] -2.05% | [4] 11.4% | [5] 3.4% | [6] -1.6%

OC(c1ccccc1)(c1ccccc1)c1nc2ccccc2[nH]1
inactive: [1] 2.7% | [2] -1.75% | [3] 14.2% | [4] -19.8% | [5] -0.1% | [6] -0.9%

CN1CCN(CCNNCCN2CCCC(O)C2)CC1 (stereo unspecified)
inactive: [1] 3.2% | [2] -1.65% | [3] -5.15% | [4] -6.05% | [5] -7.25% | [6] 10.7%

N#CCCCCCCCCCCC(=O)O
inactive: [1] -24.6% | [2] -55.9% | [3] 1.95% | [4] 1.45% | [5] -59.4% | [6] -10.2%

CN(C)c1ccc2c(c1)Cc1cc(N3C(=O)C=CC3=O)ccc1-2
active: [1] 97.3% | [2] 98% | [3] 98.9% | [4] 97.6% | [5] 98.2% | [6] 98.5%

O=C(CC(C(=O)c1cccs1)c1ccsc1)c1ccsc1 (stereo unspecified)
inactive: [1] -14% | [2] -50.2% | [3] -4.4% | [4] 7.55% | [5] 25.2% | [6] -25.6%

CCOC(=O)SC1=NC(C)=CC(C)(C)S1
inactive: [1] 2.4% | [2] 6.55% | [3] 18.6% | [4] -10.9% | [5] -3.7% | [6] -4.7%

O=C(O)/C(=C/c1ccccc1[N+](=O)[O-])c1ccccc1
inactive: [1] 40.1% | [2] -16.1% | [3] 20.5% | [4] 17.5% | [5] -8.85% | [6] -12.7%

C/C=C\C(=O)OCC(C)COC(=O)/C=C/C (stereo unspecified)
inactive: [1] 21.7% | [2] 15.9% | [3] 4.9% | [4] 9.4% | [5] 2.65% | [6] 6.65%

CCOC(=O)C(=O)N=Nc1nc2c(O)c3ccccc3c(O)c2s1
active: [1] 78.2% | [2] 87.8% | [3] 83% | [5] 89.2%
inactive: [4] 45.8% | [6] 58.5%

CCCCCC(=O)Cc1cc(O)cc2c1C(=O)Oc1cc(O)c(C(=O)O)c(CCCCC)c1O2
inactive: [1] 26.1% | [2] 7.45% | [3] 32% | [4] 17.8% | [5] 16.4% | [6] 16.9%

C=CCOC(=O)C1CC(C)=CC(C)C1C (stereo unspecified)
inactive: [1] 23.5% | [2] 3.6% | [3] -13.7% | [4] -46.4% | [5] -12.1% | [6] 5.2%

COc1ccc(/C=[N+](\[O-])[C@H](COCc2ccccc2)c2ccccc2)cc1
inactive: [1] 18.4% | [2] -18.3% | [3] 0.05% | [4] -1.6% | [5] 6.6% | [6] 4.3%

Cc1cc(=O)c(O)c(C)o1
inactive: [1] -1.4% | [2] -2.9% | [3] -3.4% | [4] 2.5% | [5] -0.05% | [6] -1.7%

COc1ccc(/C=N/Nc2ccc(S(=O)(=O)O)cc2)cc1
inactive: [1] 5.45% | [2] -12.6% | [3] -18.7% | [4] -6.45% | [5] -21.2% | [6] 13.2%

COc1ccc2nc3cc(Cl)ccc3c(Sc3ccc(NC(C)=O)cc3)c2c1
inactive: [1] 22.1% | [2] -5% | [3] -2.5% | [4] 11.3% | [5] 11.3% | [6] 9.1%

O=c1oc2cc(O)ccc2cc1-c1nc2ccccc2o1
inactive: [1] -2.1% | [2] -10.8% | [3] -31.2% | [4] 14.1% | [5] 2.75% | [6] -4.1%

CC(=O)c1cccc(NC(=O)N2CCCCC2C)c1 (stereo unspecified)
inactive: [1] -4.9% | [2] 29.9% | [3] 8.9% | [4] -13.3% | [5] 15.2% | [6] -12.8%

COCCCN(Cc1cc(OC)c(OC)c(OC)c1)C(=S)Nc1cccc(SC)c1
inactive: [1] 13.8% | [2] -19.4% | [3] 40.5% | [4] 25.6% | [5] 51.2% | [6] 16.6%

NC(=O)c1ccccc1Sc1ccccc1C(N)=O
inactive: [1] -4.6% | [2] 2.35% | [3] 5.4% | [4] 2.45% | [5] 1.65% | [6] 0.6%

C[CH2][Sn]([CH2]C)([n]1c2ccccc2c2c(C)c3cnccc3c(C)c21)[n]1c2ccccc2c2c(C)c3cnccc3c(C)c21
inactive: [2] 14.7% | [3] 25.5% | [4] 44.5% | [5] 25.6%
active: [1] 72.2% | [6] 71.3%

NC(=O)NC1=NCCC(=O)N1CCc1c[nH]c2ccccc12
inactive: [1] 51.3%
active: [2] 75.9% | [3] 84.2% | [4] 78.5% | [5] 77.7% | [6] 88%

COc1cc(C(=O)O)cc(OC(C)=O)c1OC
inactive: [1] 16.6% | [2] 3.9% | [3] 8.3% | [4] 8.65% | [5] 3.4% | [6] 20.7%

CC(C)CC(NC(=O)CCCCCl)C(=O)O (stereo unspecified)
inactive: [1] -1.85% | [2] -4.65% | [3] 0.25% | [4] 2.75% | [5] -3.4% | [6] 6.05%

CC(=O)OCC1OC(OCC[N+](C)(C)C)C(OC(C)=O)C(OC(C)=O)C1OC(C)=O (stereo unspecified)
inactive: [1] -1.65% | [2] 14.9% | [3] -15.6% | [4] -2.4% | [5] -7.35% | [6] 15.3%

C=C(N1CCCCC1)N1CCCCC1
inactive: [1] -2.75% | [2] -25.1% | [3] -9.15% | [4] -46.5% | [5] -15.9% | [6] -11.4%

CCCCCC[C@@H](O)C/C=C\CCCCCCCC(=O)OCC(C)O (stereo partly specified)
inactive: [1] 22.1% | [2] -2.35% | [3] 8.9% | [4] -30.6% | [5] -2.85% | [6] -20.4%

CCC(c1ccc(N(C)C)cc1)c1ccc(N(C)C)cc1
inactive: [1] 3.8% | [2] -48.9% | [3] 1.6% | [4] 8.35% | [5] 0.05% | [6] 4.2%

CC(=O)OCC1=COC(OC(=O)CC(C)(C)OC(C)=O)C2C1=CC(OC(=O)CC(C)C)[C@@]21CO1 (stereo partly specified)
inactive: [1] 14.4% | [2] 16.4% | [3] 3.6% | [4] 6.3% | [5] 6.75% | [6] 9.95%

O=C(O)c1c(Br)c(Br)c(Br)c(Br)c1C(=O)Nc1ccc(Cl)c(Cl)c1
inactive: [1] -1.05% | [2] 5.15% | [3] -0.75% | [4] -11.1% | [5] 0% | [6] -21%

O=C1CC(c2ccccc2)=NCCN1
inactive: [1] -9.2% | [2] 16.2% | [3] 11.9% | [4] -3.55% | [5] -19.4% | [6] -7.25%

Cc1ccc(-c2c(C#N)c(-c3ccc([N+](=O)[O-])cc3)c(C#N)c(=O)n2NS(=O)(=O)c2ccccc2)cc1
inactive: [1] 23.1% | [2] 16.8% | [3] 24.5% | [4] 27.4% | [5] 14.6% | [6] 0.8%

CN(C)Cc1cc(C(C)(C)CC(C)(C)C)cc(Br)c1O
inactive: [1] 33% | [2] 21.4% | [3] 30.6% | [4] 28.8% | [5] 39.7% | [6] 26.9%

COc1ccccc1NC(=O)C(CC(C(=O)Nc1ccccc1OC)/C(C)=N/NC(=O)c1ccccc1O)/C(C)=N/NC(=O)c1ccccc1O (stereo unspecified)
inactive: [1] -27.8% | [2] -14.2% | [3] -28.2% | [4] 21.9% | [5] -3.55% | [6] -9.1%

COC(=O)C1=CCS(=O)(=O)C1
inactive: [1] -7.45% | [2] -7.8% | [3] -4.3% | [4] 6.1% | [5] 15% | [6] -9.5%
